Source: PubChem BioAssay
Results filed as inconclusive are left out. The source made the active and inactive calls.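 The calls were made as follows, unless noted: active = normalized viability below 100% at a tested concentration; inactive = the rest.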

How the values were obtained:
[1] = viability loss in pontine glioma line – cell-based, SU-DIPG-XIII, MIPE4.0, CellTiter-Glo, qHTS, dose response (AID 1347061; cut-off not given, nearly all actives have AC50 up to about 37 µM;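 also: cells exposed to compound for 48 hours before readout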); conditions: CellTiter-Glo ATP luminescence
[2] = viability loss in pontine glioma line – cell-based, JHH-DIPG-1, MIPE4.0, CellTiter-Glo, qHTS, dose response (AID 1347062; cut-off not given, nearly all actives have AC50 up to about 27 µM;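 as to AC50: cells exposed to compound for two days before readout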); conditions: JHH-DIPG-1 viability, CellTiter-Glo ATP luminescence
[3] = viability loss in pontine glioma line – cell-based, SU-DIPG-IV, MIPE4.0, CellTiter-Glo, qHTS, dose response (AID 1347063; cut-off not given, nearly all actives have AC50 up to about 30 µM;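 also: compound exposure lasted 48 hours before the viability readout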); conditions: CellTiter-Glo ATP luminescence
[4] = viability loss in pontine glioma line – cell-based, SU-DIPG-XXV, MIPE5.0, CellTiter-Glo, qHTS, dose response (AID 1347065; cut-off not given, nearly all actives have AC50 up to about 26 µM;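 also: cells exposed to compound for 48 hours before ATP readout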); conditions: CellTiter-Glo ATP luminescence
[5] = JHH-DIPG-1 glioma cell viability, MIPE5.0 library, CellTiter-Glo luminescence, qHTS (AID 1347067; cut-off not given, nearly all actives have AC50 up to about 26 µM;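 also: cells exposed to compound for 48 hours before readout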); conditions: JHH-DIPG-1 glioma viability, CellTiter-Glo ATP luminescence
[6] = growth inhibition of DIPG cells – cell-based, MIPE4.0 library, CellTiter-Glo luminescence, qHTS (AID 1347066; cut-off not given, nearly all actives have AC50 up to about 30 µM;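 also: cells exposed to compound for 48 hours before readout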); conditions: SU-DIPG-VI viability, CellTiter-Glo ATP luminescence
[7] = growth inhibition of DIPG cells – cell-based, MIPE5.0 library, qHTS (AID 1347068; cut-off not given, nearly all actives have IC50 up to about 30 µM); conditions: SU-DIPG-XXV viability
[8] = viability loss with induced miR-34 in A549 – imaging, A549 dox-inducible miR-34, nuclei and caspase counts, primary screen (AID 1347080;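 active = compounds whose cell count with miR-34 switched on is under 0.7 times the count with it off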); conditions: A549 miR-34 inducible, Hoechst nuclei count, 48 h
[9] = MELAS cybrid and Rieske KO viability enhancers – cell-based, MELAS cybrids, Rieske KO mouse fibroblasts, CellTiter-Glo, primary screen (AID 1508586;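 active = mean z-score across replicates of 1.96 or higher in either the MELAS or the Rieske mutant cell line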;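 also: z relative to plate mean and SD of compound and empty wells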); conditions: low glucose
[10] = drug combination growth inhibition, ovarian cancer – cell-based, oncology-focused library, rucaparib conditional, profiling panel (AID 1508598); conditions: patient-derived ovarian cancer cells, CellTiter-Glo viability, 144 h, stronger effect = lower value

With `CN(C)CCCNC(=O)c1ccc(-c2cc(O)c3ncccc3c2)cc1` the outcome [1] was “inactive”, the outcome [2] was “inactive” and the outcome [3] was “inactive”. The outcome [4] was “inactive” and the outcome [5] was “inactive”.

For `C1=C/COCc2cc(ccc2OCCN2CCCC2)Nc2nccc(n2)-c2cccc(c2)OCC/1`, the AC50 [1] was 14.8 µM (active), the AC50 [2] was 4.18 µM (active) and the AC50 [3] was 2.35 µM (active). The AC50 [6] was 5.26 µM (active).

In the case of `CC1COC2(CCN(c3nc(=O)c4cc(C(F)(F)F)cc([N+](=O)[O-])c4s3)CC2)O1` (centres undefined), the outcome [1] was “inactive”, the outcome [2] was “inactive” and the outcome [3] was “inactive”. For the same compound, the outcome [4] was “inactive”, the outcome [6] was “inactive” and the outcome [5] was “inactive”. The outcome [7] was “inactive”, the fold change ([8]; stronger effect = lower value, cell number ratio, induced over uninduced) was 0.872 (inactive) and the fold change ([8]; measured here: relative caspase fold change +Dox/-Dox) was 0.894. For the same compound, the cell count ([8]; measured here: total cells with miR-34 induction, stronger effect = lower value) was 6990, the cell count ([8]; measured here: total cells without miR-34 induction) was 8010 and the z-score ([9]; MELAS cybrid survival, CellTiter-Glo 48 h, stronger effect = higher value) was -0.641 (inactive). For the same compound, the z-score ([9]; Rieske KO mouse fibroblast survival, CellTiter-Glo 72 h) was -0.174, the viability ([10]; at 0.000305 µM, OCI-C5x cells, with rucaparib 10 µM, 100% = cells with rucaparib alone) was 115% (inactive) and the viability ([10]; at 0.000305 µM, OCI-C5x cells, without rucaparib) was 107% (inactive). For the same compound, the viability ([10]; at 0.000305 µM, OCI-P5x cells, with rucaparib 20 µM, 100% = cells with rucaparib alone) was 99.5% (active), the viability ([10]; at 0.000305 µM, OCI-P5x cells, without rucaparib) was 95.5% (active) and the viability ([10]; at 0.00122 µM, OCI-C5x cells, with rucaparib 10 µM, 100% = cells with rucaparib alone) was 134% (inactive). For the same compound, the viability ([10]; at 0.00122 µM, OCI-C5x cells, without rucaparib) was 116% (inactive), the viability ([10]; at 0.00122 µM, OCI-P5x cells, with rucaparib 20 µM, 100% = cells with rucaparib alone) was 105% (inactive) and the viability ([10]; at 0.00122 µM, OCI-P5x cells, without rucaparib) was 94.9% (active). For the same compound, the viability ([10]; at 0.00488 µM, OCI-C5x cells, with rucaparib 10 µM, 100% = cells with rucaparib alone) was 129% (inactive), the viability ([10]; at 0.00488 µM, OCI-C5x cells, without rucaparib) was 119% (inactive) and the viability ([10]; at 0.00488 µM, OCI-P5x cells, with rucaparib 20 µM, 100% = cells with rucaparib alone) was 102% (inactive). The viability ([10]; at 0.00488 µM, OCI-P5x cells, without rucaparib) was 104% (inactive), the viability ([10]; at 0.0195 µM, OCI-C5x cells, with rucaparib 10 µM, 100% = cells with rucaparib alone) was 126% (inactive) and the viability ([10]; at 0.0195 µM, OCI-C5x cells, without rucaparib) was 112% (inactive). For the same compound, the viability ([10]; at 0.0195 µM, OCI-P5x cells, with rucaparib 20 µM, 100% = cells with rucaparib alone) was 105% (inactive), the viability ([10]; at 0.0195 µM, OCI-P5x cells, without rucaparib) was 106% (inactive) and the viability ([10]; at 0.0781 µM, OCI-C5x cells, with rucaparib 10 µM, 100% = cells with rucaparib alone) was 118% (inactive). For the same compound, the viability ([10]; at 0.0781 µM, OCI-C5x cells, without rucaparib) was 116% (inactive), the viability ([10]; at 0.0781 µM, OCI-P5x cells, with rucaparib 20 µM, 100% = cells with rucaparib alone) was 107% (inactive) and the viability ([10]; at 0.0781 µM, OCI-P5x cells, without rucaparib) was 103% (inactive). The viability ([10]; at 0.313 µM, OCI-C5x cells, with rucaparib 10 µM, 100% = cells with rucaparib alone) was 121% (inactive), the viability ([10]; at 0.313 µM, OCI-C5x cells, without rucaparib) was 118% (inactive) and the viability ([10]; at 0.313 µM, OCI-P5x cells, with rucaparib 20 µM, 100% = cells with rucaparib alone) was 111% (inactive). For the same compound, the viability ([10]; at 0.313 µM, OCI-P5x cells, without rucaparib) was 108% (inactive), the viability ([10]; at 1.25 µM, OCI-C5x cells, with rucaparib 10 µM, 100% = cells with rucaparib alone) was 115% (inactive) and the viability ([10]; at 1.25 µM, OCI-C5x cells, without rucaparib) was 130% (inactive). The viability ([10]; at 1.25 µM, OCI-P5x cells, with rucaparib 20 µM, 100% = cells with rucaparib alone) was 102% (inactive), the viability ([10]; at 1.25 µM, OCI-P5x cells, without rucaparib) was 108% (inactive) and the viability ([10]; at 5 µM, OCI-C5x cells, with rucaparib 10 µM, 100% = cells with rucaparib alone) was 122% (inactive). The viability ([10]; at 5 µM, OCI-C5x cells, without rucaparib) was 121% (inactive), the viability ([10]; at 5 µM, OCI-P5x cells, with rucaparib 20 µM, 100% = cells with rucaparib alone) was 108% (inactive) and the viability ([10]; at 5 µM, OCI-P5x cells, without rucaparib) was 105% (inactive).
